# Experimental data as given in ChEMBL document CHEMBL3988442, “University of Dundee, Small-Polar-MMV Screening Library” (2021).
# For some of these results: Potency and affinity values are given separately.
# Columns and labels:
# Set-up in all cases: scale not given: direction of the effect not stated beside the values
# [1] = target: Protein translocase subunit SecA (Escherichia coli (strain K12)) (UniProt P10408); experiment: Assay to Identify E. coli SecA ATPase Inhibitors; format: functional; conditions: 30 µM
# Protein translocase subunit SecA (Escherichia coli (strain K12)), sequence (P10408 whole entry): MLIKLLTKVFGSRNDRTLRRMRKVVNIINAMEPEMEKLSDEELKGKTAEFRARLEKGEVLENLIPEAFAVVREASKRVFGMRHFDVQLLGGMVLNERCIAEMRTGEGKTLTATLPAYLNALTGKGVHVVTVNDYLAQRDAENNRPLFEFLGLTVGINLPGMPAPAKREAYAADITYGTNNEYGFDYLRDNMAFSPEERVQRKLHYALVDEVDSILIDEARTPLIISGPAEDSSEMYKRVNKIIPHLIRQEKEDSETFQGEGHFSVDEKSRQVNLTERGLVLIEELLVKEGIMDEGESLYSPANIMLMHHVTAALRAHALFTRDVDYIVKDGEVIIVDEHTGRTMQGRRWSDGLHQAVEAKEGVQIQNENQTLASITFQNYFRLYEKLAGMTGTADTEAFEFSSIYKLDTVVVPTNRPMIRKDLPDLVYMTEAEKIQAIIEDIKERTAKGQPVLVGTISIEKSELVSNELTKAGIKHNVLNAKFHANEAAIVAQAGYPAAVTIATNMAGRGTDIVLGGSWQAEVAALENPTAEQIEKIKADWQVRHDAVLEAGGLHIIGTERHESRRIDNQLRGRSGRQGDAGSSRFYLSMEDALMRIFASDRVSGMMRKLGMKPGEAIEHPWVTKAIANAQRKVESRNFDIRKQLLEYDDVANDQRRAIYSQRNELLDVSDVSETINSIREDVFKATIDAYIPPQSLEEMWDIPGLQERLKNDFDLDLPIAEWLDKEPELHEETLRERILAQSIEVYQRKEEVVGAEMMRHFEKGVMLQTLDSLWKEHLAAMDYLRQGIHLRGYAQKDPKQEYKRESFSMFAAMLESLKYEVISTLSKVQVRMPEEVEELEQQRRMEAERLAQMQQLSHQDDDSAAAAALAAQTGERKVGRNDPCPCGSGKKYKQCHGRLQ
# [2] = target: T1, Ubiquitin-activating enzyme e1, putative (Leishmania donovani (strain BPK282A1)) (UniProt E9BSI1); experiment: Leishmania donovani Ubiquitin Activating Enzyme (LdE1); format: functional; conditions: 30 µM
# T1 sequence (whole entry): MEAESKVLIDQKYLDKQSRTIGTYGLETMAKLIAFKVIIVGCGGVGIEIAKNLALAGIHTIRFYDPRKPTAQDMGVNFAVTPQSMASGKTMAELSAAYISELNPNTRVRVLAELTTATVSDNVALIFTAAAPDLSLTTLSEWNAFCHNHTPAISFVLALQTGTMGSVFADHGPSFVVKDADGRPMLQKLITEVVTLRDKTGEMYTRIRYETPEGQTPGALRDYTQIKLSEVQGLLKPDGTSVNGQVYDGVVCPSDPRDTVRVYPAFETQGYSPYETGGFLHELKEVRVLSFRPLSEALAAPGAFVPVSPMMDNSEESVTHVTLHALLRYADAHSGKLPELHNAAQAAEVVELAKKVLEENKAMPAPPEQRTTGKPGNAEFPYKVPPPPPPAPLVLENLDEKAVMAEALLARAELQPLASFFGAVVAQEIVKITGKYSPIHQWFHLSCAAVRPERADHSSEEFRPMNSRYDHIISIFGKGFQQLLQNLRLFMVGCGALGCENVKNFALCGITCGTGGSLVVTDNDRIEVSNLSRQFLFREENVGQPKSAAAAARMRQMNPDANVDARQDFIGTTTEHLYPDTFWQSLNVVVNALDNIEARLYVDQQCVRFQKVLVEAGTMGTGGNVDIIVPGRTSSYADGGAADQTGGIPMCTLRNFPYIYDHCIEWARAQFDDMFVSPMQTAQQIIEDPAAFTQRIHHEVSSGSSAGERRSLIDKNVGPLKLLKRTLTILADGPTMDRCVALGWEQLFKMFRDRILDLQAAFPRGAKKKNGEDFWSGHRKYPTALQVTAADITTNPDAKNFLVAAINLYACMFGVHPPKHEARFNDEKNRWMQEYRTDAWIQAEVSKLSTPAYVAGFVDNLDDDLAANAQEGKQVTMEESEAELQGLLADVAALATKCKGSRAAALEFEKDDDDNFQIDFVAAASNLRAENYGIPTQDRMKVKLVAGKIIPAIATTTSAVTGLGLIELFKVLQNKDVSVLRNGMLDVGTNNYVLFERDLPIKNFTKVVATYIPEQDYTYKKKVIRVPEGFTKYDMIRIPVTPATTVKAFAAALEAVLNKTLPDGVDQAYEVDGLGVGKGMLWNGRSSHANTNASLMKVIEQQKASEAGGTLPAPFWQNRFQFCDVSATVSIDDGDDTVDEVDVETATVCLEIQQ
# [3] = target: AMP-activated protein kinase, AMPK (Homo sapiens) (UniProt P54646+O43741+P54619+Q9UGJ0+Q9Y478+Q13131+Q9UGI9); experiment: AMP-dependent Kinase enzyme assay. An in vitro enzyme assay that detects ADP turnover that is directly proportional to AMPK activity. This uses naive AMPK that is activated during the assay with MK-8722; format: functional; conditions: 30 µM
# [4] = target: Sialic acid-binding Ig-like lectin 9 (Homo sapiens) (UniProt Q9Y336); experiment: Hs-Siglec9 ALPHAscreen SOP 20170721; conditions: 10 µM
# Sialic acid-binding Ig-like lectin 9 (Homo sapiens), sequence (Q9Y336 whole entry): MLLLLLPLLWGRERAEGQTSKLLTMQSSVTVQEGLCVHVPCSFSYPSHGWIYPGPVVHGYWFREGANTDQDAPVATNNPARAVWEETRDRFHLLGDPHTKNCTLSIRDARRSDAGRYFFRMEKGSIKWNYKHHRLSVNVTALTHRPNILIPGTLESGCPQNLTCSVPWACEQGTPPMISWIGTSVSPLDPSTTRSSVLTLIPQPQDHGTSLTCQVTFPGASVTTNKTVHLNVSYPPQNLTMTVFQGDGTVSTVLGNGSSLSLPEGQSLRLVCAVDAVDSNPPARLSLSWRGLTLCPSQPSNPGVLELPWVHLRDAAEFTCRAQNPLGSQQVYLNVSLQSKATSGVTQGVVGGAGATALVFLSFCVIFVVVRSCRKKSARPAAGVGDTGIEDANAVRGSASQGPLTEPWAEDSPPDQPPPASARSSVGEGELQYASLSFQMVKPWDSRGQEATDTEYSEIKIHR
# Trypanosoma cruzi = experiment: Trypanosoma cruzi phosphomannomutase and mannose-1-phosphate guanylyltransferase assay; format: functional; conditions: 10 µM
# [5] = target: T2, Arginase-2, mitochondrial (Homo sapiens) (UniProt P78540); experiment: in vitro enzyme assay to detect the production of urea directly proportional to the activity of Arginase II; format: functional; conditions: 33.3 µM; also: in the data most compounds retested in dose-response had high values
# T2 sequence (whole entry): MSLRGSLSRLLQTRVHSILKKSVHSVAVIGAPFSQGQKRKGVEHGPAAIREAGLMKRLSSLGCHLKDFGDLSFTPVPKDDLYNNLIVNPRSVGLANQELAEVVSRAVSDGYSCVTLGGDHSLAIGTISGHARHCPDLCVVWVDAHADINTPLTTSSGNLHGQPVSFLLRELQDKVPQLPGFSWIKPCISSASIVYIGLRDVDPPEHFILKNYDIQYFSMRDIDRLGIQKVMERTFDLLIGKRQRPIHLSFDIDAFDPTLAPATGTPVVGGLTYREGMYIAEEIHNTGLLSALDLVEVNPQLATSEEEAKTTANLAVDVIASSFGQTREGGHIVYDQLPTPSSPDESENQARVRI
# [6] = target: T3, Proteasome subunit beta (Trypanosoma cruzi) (UniProt O96673); experiment: Trypanosoma cruzi proteasome chymotrypsin-like activity (TcProtChymo) assay.; also: in the data most compounds retested in dose-response had high values; format: functional; conditions: 9.37 µM
# T3 sequence (whole entry): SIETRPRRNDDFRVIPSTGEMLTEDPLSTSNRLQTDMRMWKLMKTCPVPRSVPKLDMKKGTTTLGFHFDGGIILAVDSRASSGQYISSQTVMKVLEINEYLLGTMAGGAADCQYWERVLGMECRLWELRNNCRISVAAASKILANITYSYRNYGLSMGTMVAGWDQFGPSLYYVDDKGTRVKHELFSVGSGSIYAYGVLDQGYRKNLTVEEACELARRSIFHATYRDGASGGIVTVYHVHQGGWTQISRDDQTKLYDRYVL
# Homo sapiens = organism: Homo sapiens; experiment: To identify inhibition of the IFN signalling (Jak-Stat) pathway via expression of an eGFP reporter gene under the control of an IFN-stimulated response element (ISRE) containing MxA promoter.; format: functional; conditions: 30 µM
# [7] = target: T4, Tyrosyl-tRNA synthetase, putative (Trypanosoma cruzi (strain CL Brener)) (UniProt Q4DSP6); experiment: Trypanosoma cruzi tyrosyl tRNA synthetase (TcYRS) _High Tyrosine SOP; format: functional; conditions: 30 µM; also: in the data most compounds retested in dose-response had high values
# T4 sequence (whole entry): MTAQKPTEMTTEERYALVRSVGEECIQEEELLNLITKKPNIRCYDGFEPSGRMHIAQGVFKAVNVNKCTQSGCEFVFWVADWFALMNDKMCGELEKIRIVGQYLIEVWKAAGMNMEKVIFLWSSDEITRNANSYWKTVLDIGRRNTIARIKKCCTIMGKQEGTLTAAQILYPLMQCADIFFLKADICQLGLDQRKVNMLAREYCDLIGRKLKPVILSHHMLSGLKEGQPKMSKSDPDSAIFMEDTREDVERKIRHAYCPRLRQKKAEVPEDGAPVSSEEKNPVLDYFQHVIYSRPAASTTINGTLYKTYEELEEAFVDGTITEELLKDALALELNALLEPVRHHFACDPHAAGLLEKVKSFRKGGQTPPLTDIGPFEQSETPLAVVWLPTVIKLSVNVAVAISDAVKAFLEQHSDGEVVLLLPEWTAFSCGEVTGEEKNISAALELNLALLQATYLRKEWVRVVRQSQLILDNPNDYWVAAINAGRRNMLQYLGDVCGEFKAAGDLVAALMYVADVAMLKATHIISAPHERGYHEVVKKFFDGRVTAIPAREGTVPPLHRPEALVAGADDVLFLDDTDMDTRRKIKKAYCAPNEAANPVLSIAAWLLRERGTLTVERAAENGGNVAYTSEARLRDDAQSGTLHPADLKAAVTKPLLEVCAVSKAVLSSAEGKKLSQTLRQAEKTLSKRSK
# [8] = target: T4, Tyrosyl-tRNA synthetase, putative (Trypanosoma cruzi (strain CL Brener)); experiment: Trypanosoma cruzi tyrosyl tRNA synthetase (TcYRS) SOP; format: functional; conditions: 30 µM
# [9] = target: Chromo domain-containing protein 1 (Saccharomyces cerevisiae (strain ATCC 204508 / S288c) (Baker's yeast)) (UniProt P32657); experiment: ScCHD-1 Enzyme Inhibition Assay; format: functional; conditions: 30 µM; also: in the data most compounds retested in dose-response had high values
# Chromo domain-containing protein 1 (Saccharomyces cerevisiae (strain ATCC 204508 / S288c) (Baker's yeast)), sequence (P32657 whole entry, the tested form may be a part): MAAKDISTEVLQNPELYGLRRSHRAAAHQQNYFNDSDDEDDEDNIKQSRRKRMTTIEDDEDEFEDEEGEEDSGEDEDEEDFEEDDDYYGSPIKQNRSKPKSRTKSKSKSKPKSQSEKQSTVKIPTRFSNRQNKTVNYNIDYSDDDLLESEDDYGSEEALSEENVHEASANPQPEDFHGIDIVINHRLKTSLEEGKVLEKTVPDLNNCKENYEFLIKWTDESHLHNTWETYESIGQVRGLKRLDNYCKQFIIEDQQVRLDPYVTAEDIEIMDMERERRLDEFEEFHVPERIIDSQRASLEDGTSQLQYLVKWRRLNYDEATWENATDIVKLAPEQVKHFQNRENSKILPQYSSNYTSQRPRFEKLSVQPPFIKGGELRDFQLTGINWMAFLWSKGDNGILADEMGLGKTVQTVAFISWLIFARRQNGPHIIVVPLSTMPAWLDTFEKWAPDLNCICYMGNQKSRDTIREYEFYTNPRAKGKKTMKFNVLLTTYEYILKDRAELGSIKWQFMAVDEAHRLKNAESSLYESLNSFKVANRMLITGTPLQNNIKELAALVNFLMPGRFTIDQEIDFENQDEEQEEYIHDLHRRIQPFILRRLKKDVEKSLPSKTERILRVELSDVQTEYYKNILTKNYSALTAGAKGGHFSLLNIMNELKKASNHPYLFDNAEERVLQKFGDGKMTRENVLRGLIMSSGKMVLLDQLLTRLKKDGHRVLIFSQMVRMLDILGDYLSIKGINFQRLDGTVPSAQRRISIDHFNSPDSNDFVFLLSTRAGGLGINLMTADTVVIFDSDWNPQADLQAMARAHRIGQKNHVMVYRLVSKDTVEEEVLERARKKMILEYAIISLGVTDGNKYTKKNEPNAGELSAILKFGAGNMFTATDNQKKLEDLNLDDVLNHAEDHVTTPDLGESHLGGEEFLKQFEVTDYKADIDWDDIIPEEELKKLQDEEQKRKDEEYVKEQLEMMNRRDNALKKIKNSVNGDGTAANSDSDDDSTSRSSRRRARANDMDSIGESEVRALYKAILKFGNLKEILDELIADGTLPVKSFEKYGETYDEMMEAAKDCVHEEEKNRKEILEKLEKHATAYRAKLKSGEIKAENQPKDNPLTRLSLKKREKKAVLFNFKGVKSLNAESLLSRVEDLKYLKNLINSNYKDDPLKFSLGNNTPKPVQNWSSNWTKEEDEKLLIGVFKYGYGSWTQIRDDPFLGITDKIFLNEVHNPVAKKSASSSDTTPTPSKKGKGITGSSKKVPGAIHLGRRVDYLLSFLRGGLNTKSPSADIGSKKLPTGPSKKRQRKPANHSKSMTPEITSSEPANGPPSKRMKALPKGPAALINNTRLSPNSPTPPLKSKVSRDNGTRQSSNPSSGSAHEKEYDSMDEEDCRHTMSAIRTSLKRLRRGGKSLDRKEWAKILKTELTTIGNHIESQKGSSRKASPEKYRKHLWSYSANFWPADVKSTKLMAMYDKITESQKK
SMILES,Percent Effect [1],Percent Effect [2],Percent Effect [3],Percent Effect [4],Percent Effect (Trypanosoma cruzi),Percent Effect [5],Percent Effect [6],Percent Effect (Homo sapiens),Percent Effect [7],Percent Effect [8],Percent Effect [9]
CCn1ccnc1CN1CCN(C(C)C(=O)NC2CCCCC2)CC1 (stereo unspecified),-6.02%,5.26%,-1.96%,-3.82%,-7.71%,0.766%,5.68%,24.7%,-3.43%,-4.88%,5.81%
CCN(C)c1ncnc2c1CCN(C(=O)c1ccno1)CC2,-6.78%,13.3%,0.989%,3.39%,-4.05%,-46.4%,5.81%,-5.04%,4.17%,7.5%,-5.33%
COc1ccc(C2(NC(=O)CCn3cncn3)CCCCC2)cc1,-4.12%,9.46%,4.65%,7.71%,0.79%,1.62%,11.2%,-2%,3.23%,11.7%,-14.1%
COCC(=O)N1CC[C@@H]2O[C@H](COCc3ccncc3)CC[C@@H]21,-3.69%,18.9%,10.4%,-8.21%,-4.2%,9.24%,16.6%,-0.209%,1.08%,17.9%,-0.872%
O=C(Nc1nc2c(s1)CN(S(=O)(=O)C1CC1)CC2)c1c(F)cccc1F,-3.34%,0%,17.1%,-7.6%,-4.11%,2.27%,9.41%,30.1%,3.23%,7.5%,-4.6%
O=c1c2ccccc2nc2n1CCN(Cc1cccs1)CC2,-2.59%,20.3%,9.44%,0.538%,1.98%,-4.41%,17%,23.7%,5.38%,14.3%,-12.4%
Cc1noc(C)c1CN1C[C@@H]2COC[C@H](C(=O)N3CCCCO3)[C@@H]2C1,-5.77%,8%,8.79%,-0.115%,-5.12%,-1.17%,7.31%,3.63%,6.38%,8.97%,-0.163%
CCc1nnc2n1CCN(C(=O)COCCc1ccccc1)C2,-5.81%,15.8%,-4.37%,7.1%,-2.71%,1.8%,1.78%,-1.11%,3.45%,13.6%,-2.89%
O=C(CN1CCOC(Cn2cccn2)C1)NCc1cccs1 (stereo unspecified),0.0678%,-2.7%,-5.7%,11.3%,1.58%,-0.924%,1.98%,-5.12%,0.99%,3.66%,-4.1%
CNS(=O)(=O)c1ccc(C(=O)N2CCCC2c2cnn(C)c2)o1 (stereo unspecified),-2.43%,7.89%,-0.508%,-1.15%,8.12%,0.719%,-0.761%,1.2%,1.48%,6.17%,-6.23%
O=C(N[C@@H]1CN(Cc2ccccc2)C[C@@H]2CCCO[C@@H]21)C1CC1,3.31%,10.7%,0.707%,7.92%,-2.32%,-49.3%,4.96%,-2.02%,7.29%,22.5%,-7.85%
